PubChem BioAssay AID2283197 (EPA ToxCast)
The source made the active and inactive calls. Rule for the calls: active = hit-call score of the fitted dose curve at least 0.9, where 1 is the maximum; inactive = score below 0.9.

Biological target: human Protein Kinase D2 (PKD2), PRKD2 (gene 25865) (UniProt Q9BZL6)
Assay: NVS_ENZ_hPKD2: NovaScreen (NVS) Enzymatic Assay for human Protein Kinase D2 (PKD2)
Experimental: NVS_ENZ_hPKD2 is a biochemical, single-readout assay that uses extracted gene-proteins in a cell-free assay. Measurements were taken 1 hour after chemical dosing in a 384-well plate.NVS_ENZ_hPKD2 is one of one assay component(s) measured or calculated from the NVS_ENZ_hPKD2 assay. It is designed to make measurements of enzyme activity, a form of enzyme reporter, as detected with fluorescence intensity signals by Fluorescence and electrophoretic mobility shift technology.Data from the assay component NVS_ENZ_hPKD2 was analyzed into 1 assay endpoint. This assay endpoint, NVS_ENZ_hPKD2, was analyzed in the positive analysis fitting direction relative to DMSO as the negative control and baseline of activity. Using a type of enzyme reporter, loss-of-signal activity can be used to understand changes in the enzymatic activity as they relate to the gene PRKD2. Furthermore, this assay endpoint can be referred to as a primary readout, because this assay has produced multiple assay endpoints where this one serves a enzymatic activity function. To generalize the intended target to other relatable targets, this assay endpoint is annotated to the kinase intended target family, where the subfamily is serine/threonine kinase. […]

Sequence of human Protein Kinase D2 (PKD2), PRKD2 (gene 25865) (Q9BZL6 whole entry, looked up): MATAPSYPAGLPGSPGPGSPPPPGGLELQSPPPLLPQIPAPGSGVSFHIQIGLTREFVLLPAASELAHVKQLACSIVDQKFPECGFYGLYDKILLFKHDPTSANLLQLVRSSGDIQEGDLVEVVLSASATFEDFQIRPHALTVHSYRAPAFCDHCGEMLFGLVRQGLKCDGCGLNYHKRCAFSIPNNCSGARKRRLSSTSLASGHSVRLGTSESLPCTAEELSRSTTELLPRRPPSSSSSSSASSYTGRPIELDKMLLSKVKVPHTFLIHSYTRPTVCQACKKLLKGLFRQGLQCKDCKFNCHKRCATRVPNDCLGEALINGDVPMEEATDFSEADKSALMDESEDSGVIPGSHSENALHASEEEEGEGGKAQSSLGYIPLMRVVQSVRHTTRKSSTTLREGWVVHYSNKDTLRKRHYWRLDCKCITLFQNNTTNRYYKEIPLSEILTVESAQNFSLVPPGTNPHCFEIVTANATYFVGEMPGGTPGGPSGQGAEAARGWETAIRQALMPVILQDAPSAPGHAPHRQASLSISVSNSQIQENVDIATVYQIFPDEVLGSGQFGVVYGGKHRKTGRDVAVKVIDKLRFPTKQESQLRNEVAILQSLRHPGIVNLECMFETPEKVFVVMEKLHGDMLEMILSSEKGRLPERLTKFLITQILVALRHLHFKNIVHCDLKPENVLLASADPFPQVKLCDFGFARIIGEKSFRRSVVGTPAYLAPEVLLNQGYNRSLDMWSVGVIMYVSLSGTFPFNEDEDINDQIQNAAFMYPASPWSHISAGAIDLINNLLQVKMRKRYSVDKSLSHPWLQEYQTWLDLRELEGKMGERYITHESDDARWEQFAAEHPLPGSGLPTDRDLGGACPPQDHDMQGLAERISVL

SMILES	outcome
Oc1ccc(C(c2ccc(O)cc2)C(Cl)(Cl)Cl)cc1	inactive
N#CSCSc1nc2ccccc2s1	inactive
